# Assay results as given in the supplement of paper PMC10849652.
# Of roughly 7,900 targets only a part is listed; those with a hit were picked by preference. About 0.6% of all pairs of compound and target were hits. Values without a mark were called inactive.
# What was measured:
# Test in all cases: log2 fold change, soluble protein after heating vs DMSO (PISA); higher = thermal stabilisation; K562 cells, 10 uM, 30 min; active = over 0.2 and 3.5 SD of the protein, either way, in both replicates (recomputed)
# saracatinib = compound: CN1CCN(CCOc2cc(OC3CCOCC3)c3c(Nc4c(Cl)ccc5c4OCO5)ncnc3c2)CC1 [saracatinib]
# Outline: (§1)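 Aliquots of K562 cells (2×10^6 cells/mL) treated with 10 μM compound for 30 min were heated for 3 min over 48°C-58°C. After pooling and extraction in PBS with 0.5% NP-40 at 4°C, soluble protein from a 21,000xg, 90 min spin was quantified by TMTpro 16plex LC-MS/MS with channel sums equalised. Thermal stability is expressed against control samples, from duplicates, as a log2 fold change.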
# sotrastaurin = compound: CN1CCN(c2nc(C3=C(c4c[nH]c5ccccc45)C(=O)NC3=O)c3ccccc3n2)CC1 [sotrastaurin]
# Outline: as §1
# alvocidib = compound: CN1CC[C@H](c2c(O)cc(O)c3c(=O)cc(-c4ccccc4Cl)oc23)[C@H](O)C1 [alvocidib]
# Outline: as §1
# Tubastatin A = compound: CN1CCc2c(c3ccccc3n2Cc2ccc(C(=O)NO)cc2)C1 [Tubastatin A]
# Outline: as §1
# [1] = compound: CNC(=O)C1=CC=CC=C1NC2=NC(=NC=C2Cl)NC3=C(C=C(C=C3)N4CCOCC4)OC
# Outline: as §1
# defactinib = compound: CNC(=O)c1ccc(Nc2ncc(C(F)(F)F)c(NCc3nccnc3N(C)S(C)(=O)=O)n2)cc1 [defactinib]
# Outline: as §1
# rucaparib = compound: CNCc1ccc(-c2[nH]c3cc(F)cc4c3c2CCNC4=O)cc1 [rucaparib]
# Outline: as §1
# [2] = compound: CNc1nc(-c2ccc3c(N)n[nH]c3c2)cc(N2C[C@@H](C(=O)NC3CCCCC3)CC[C@H]2C)n1
# Outline: as §1
# encorafenib = compound: COC(=O)N[C@@H](C)CNc1nccc(-c2cn(C(C)C)nc2-c2cc(Cl)cc(NS(C)(=O)=O)c2F)n1 [encorafenib]
# Outline: as §1
# [3] = compound: COC(=O)[C@H](CCSC)NC(=O)C1=C(C=C(C=C1)NC[C@H](CS)N)C2=CC=CC=C2
# Outline: as §1
# [4] = compound: COC1=CC=C(C=C1)CN2C=CC3=C2C=C(C=C3)C(=O)NO
# Outline: as §1
# filanesib = compound: CON(C)C(=O)N1N=C(c2cc(F)ccc2F)S[C@@]1(CCCN)c1ccccc1 [filanesib]
# Outline: as §1
# zotarolimus = compound: CO[C@H]1C[C@@H]2CC[C@@H](C)[C@@](O)(O2)C(=O)C(=O)N2CCCC[C@H]2C(=O)O[C@H]([C@H](C)C[C@@H]2CC[C@H](n3cnnn3)[C@H](OC)C2)CC(=O)[C@H](C)/C=C(\C)[C@@H](O)[C@@H](OC)C(=O)[C@H](C)C[C@H](C)/C=C/C=C/C=C/1C [zotarolimus]
# Outline: as §1
# idasanutlin = compound: COc1cc(C(=O)O)ccc1NC(=O)[C@@H]1N[C@@H](CC(C)(C)C)[C@](C#N)(c2ccc(Cl)cc2F)[C@H]1c1cccc(Cl)c1F [idasanutlin]
# Outline: as §1
# alisertib = compound: COc1cc(Nc2ncc3c(n2)-c2ccc(Cl)cc2C(c2c(F)cccc2OC)=NC3)ccc1C(=O)O [alisertib]
# Outline: as §1
# [5] = compound: COc1cc2nc(-c3cc(F)ccc3O)nc(N[C@@H]3CNC[C@H]3C(C)(C)O)c2cc1OC
# Outline: as §1
# [6] = compound: COc1cccc2cc(-c3nc([C@H]4CC[C@H](C(=O)O)CC4)n4ncnc(N)c34)[nH]c12
# Outline: as §1
# lapatinib = compound: CS(=O)(=O)CCNCc1ccc(-c2ccc3ncnc(Nc4ccc(OCc5cccc(F)c5)c(Cl)c4)c3c2)o1 [lapatinib]
# Outline: as §1
# pictilisib = compound: CS(=O)(=O)N1CCN(Cc2cc3nc(-c4cccc5[nH]ncc45)nc(N4CCOCC4)c3s2)CC1 [pictilisib]
# Outline: as §1
# gefitinib = compound: COc1cc2ncnc(Nc3ccc(F)c(Cl)c3)c2cc1OCCCN1CCOCC1 [gefitinib]
# Outline: as §1
# UniProt O43824, sequence (O43824 whole entry, looked up): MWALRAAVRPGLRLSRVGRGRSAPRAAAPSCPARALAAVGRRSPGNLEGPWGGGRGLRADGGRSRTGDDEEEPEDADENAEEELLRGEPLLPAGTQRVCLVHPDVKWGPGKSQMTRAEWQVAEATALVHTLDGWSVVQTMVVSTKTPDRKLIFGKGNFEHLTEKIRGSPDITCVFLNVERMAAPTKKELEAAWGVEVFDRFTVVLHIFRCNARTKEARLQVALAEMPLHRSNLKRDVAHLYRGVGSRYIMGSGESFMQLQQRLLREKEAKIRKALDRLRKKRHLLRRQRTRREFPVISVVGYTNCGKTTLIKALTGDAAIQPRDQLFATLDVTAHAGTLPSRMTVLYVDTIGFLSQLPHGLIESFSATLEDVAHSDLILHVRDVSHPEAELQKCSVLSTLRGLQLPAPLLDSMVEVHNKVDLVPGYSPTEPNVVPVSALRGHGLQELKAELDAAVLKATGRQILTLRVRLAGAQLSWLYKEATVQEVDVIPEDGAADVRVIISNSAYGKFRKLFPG
# UniProt Q86YM7, sequence (Q86YM7 whole entry, looked up): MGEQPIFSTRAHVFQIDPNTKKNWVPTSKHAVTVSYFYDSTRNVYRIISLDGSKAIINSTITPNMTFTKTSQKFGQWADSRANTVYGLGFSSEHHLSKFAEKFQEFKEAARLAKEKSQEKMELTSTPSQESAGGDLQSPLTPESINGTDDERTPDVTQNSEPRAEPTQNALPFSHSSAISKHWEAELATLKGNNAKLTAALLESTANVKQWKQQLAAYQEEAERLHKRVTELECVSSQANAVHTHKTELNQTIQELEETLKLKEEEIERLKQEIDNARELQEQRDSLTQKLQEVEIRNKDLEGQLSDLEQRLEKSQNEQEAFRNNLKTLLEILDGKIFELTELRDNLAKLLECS
# UniProt O43524, sequence (O43524 whole entry, looked up): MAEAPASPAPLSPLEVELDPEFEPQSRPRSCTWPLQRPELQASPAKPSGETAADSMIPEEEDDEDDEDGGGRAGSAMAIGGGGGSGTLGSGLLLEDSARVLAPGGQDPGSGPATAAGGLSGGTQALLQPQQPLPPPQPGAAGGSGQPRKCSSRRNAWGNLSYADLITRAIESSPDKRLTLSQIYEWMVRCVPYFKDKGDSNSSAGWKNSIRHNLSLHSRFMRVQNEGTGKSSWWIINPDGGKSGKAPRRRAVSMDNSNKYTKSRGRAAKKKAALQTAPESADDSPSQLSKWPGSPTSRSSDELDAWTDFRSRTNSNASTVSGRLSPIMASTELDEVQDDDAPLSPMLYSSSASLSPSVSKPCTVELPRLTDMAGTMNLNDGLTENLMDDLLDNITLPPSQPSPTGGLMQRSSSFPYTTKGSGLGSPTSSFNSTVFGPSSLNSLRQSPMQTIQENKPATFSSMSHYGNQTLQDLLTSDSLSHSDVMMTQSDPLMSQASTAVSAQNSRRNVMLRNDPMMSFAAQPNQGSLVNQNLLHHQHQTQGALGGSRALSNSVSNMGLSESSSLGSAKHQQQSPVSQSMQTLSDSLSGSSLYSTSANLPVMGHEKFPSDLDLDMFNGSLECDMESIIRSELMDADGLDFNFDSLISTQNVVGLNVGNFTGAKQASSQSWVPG
# UniProt P07910, sequence (P07910 whole entry, looked up): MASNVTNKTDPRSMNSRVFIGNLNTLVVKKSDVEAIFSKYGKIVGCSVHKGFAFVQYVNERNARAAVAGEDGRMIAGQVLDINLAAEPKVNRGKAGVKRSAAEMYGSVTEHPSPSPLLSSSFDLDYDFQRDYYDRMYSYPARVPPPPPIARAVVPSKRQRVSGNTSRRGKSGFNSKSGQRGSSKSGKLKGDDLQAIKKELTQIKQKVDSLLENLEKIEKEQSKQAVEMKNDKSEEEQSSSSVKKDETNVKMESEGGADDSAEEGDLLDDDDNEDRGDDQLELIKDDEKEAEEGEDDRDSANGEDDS
# UniProt Q9H4G4, sequence (Q9H4G4 whole entry, looked up): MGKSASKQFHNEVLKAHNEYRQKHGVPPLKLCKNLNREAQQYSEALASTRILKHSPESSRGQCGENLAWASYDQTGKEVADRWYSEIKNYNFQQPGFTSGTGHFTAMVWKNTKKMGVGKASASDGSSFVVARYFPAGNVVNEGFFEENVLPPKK
# UniProt Q7Z4Q2, sequence (Q7Z4Q2 whole entry, looked up): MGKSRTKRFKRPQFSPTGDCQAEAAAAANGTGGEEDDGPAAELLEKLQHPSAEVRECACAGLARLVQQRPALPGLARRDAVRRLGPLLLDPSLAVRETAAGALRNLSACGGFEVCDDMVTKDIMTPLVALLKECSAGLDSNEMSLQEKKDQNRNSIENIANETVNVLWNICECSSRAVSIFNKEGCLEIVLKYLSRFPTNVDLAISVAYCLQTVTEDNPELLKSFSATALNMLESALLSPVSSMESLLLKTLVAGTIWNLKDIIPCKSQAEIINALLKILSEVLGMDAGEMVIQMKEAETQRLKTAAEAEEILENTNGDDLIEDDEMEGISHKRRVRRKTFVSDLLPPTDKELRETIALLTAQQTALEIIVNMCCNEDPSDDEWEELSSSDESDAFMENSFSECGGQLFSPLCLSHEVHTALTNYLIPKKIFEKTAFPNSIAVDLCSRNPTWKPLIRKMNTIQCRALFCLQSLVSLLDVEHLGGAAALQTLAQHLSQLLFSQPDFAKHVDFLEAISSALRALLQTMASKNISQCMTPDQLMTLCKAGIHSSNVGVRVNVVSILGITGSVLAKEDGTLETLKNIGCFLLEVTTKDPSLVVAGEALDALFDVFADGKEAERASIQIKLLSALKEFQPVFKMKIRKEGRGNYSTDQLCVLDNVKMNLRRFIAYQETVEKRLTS
# UniProt P08754, sequence (P08754 whole entry, looked up): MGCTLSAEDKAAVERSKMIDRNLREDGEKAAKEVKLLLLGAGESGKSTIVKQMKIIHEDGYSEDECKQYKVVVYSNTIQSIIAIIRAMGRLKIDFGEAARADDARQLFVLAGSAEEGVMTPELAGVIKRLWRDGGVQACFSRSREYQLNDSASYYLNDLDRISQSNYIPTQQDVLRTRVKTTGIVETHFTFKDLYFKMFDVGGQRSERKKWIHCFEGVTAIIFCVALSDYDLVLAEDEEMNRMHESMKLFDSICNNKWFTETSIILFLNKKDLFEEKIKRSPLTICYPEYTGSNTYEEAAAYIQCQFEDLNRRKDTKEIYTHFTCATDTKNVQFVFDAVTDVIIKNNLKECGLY
# UniProt Q1KMD3, sequence (Q1KMD3 whole entry, looked up): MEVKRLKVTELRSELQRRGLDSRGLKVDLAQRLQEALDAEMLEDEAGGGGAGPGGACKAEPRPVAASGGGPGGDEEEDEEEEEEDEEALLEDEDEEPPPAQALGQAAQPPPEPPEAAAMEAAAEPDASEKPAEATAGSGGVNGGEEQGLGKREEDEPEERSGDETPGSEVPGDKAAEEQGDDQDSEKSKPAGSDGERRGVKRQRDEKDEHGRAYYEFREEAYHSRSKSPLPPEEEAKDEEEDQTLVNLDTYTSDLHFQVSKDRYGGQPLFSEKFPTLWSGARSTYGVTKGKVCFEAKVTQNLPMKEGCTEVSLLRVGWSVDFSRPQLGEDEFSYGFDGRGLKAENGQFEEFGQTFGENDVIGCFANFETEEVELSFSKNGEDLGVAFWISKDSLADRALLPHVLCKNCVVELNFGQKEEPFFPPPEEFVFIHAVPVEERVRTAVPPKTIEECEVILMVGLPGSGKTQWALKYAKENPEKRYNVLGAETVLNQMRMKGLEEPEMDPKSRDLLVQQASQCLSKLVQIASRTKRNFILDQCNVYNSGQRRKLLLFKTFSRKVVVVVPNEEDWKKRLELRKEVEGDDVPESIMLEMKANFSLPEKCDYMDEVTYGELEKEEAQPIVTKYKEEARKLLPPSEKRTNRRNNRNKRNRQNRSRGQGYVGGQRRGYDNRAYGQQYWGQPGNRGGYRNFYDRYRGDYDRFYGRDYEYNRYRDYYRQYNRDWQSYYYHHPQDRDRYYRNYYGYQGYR
# UniProt Q13889, sequence (Q13889 whole entry, looked up): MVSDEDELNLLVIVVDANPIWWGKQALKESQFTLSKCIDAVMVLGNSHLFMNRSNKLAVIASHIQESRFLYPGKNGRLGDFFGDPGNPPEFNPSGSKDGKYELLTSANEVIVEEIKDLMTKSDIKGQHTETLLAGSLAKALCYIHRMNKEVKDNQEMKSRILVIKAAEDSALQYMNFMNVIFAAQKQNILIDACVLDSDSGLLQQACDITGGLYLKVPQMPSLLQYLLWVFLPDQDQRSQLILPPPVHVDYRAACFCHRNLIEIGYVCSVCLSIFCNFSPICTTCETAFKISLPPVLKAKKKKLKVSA
# UniProt Q53R41, sequence (Q53R41 whole entry, looked up): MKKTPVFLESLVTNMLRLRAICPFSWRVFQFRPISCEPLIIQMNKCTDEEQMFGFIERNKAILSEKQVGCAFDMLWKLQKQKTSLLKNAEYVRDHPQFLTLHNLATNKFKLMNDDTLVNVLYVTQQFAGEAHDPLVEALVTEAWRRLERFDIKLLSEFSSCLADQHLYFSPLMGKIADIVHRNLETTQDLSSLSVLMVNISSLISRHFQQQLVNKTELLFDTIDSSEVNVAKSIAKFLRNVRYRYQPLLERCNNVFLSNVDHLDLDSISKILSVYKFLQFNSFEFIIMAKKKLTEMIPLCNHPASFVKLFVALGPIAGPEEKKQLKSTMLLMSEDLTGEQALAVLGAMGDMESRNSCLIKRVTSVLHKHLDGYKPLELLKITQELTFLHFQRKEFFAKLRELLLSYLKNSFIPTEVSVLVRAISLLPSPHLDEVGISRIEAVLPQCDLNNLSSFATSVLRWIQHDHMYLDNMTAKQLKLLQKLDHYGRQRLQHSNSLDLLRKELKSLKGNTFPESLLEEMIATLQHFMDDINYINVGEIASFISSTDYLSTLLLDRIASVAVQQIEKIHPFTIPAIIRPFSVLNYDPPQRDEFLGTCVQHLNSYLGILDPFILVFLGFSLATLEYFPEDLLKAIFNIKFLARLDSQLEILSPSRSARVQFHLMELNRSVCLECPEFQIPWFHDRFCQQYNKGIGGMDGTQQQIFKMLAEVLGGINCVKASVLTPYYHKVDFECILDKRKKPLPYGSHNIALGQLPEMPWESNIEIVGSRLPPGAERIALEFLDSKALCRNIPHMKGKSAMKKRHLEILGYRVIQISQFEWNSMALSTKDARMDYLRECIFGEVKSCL
Target,log2 fold change (saracatinib),log2 fold change (sotrastaurin),log2 fold change (alvocidib),log2 fold change (Tubastatin A),log2 fold change [1],log2 fold change (defactinib),log2 fold change (rucaparib),log2 fold change [2],log2 fold change (encorafenib),log2 fold change [3],log2 fold change [4],log2 fold change (filanesib),log2 fold change (zotarolimus),log2 fold change (idasanutlin),log2 fold change (alisertib),log2 fold change [5],log2 fold change [6],log2 fold change (lapatinib),log2 fold change (pictilisib),log2 fold change (gefitinib)
FOXO3 (UniProt O43524),-0.017,0.004,-0.124,0.051,-0.167,-0.037,-0.077,-0.208,0.16,0.021,0.027,-0.069,0.083,0.154,0.149,-0.067,-0.068,-0.106,-0.09,–
HNRNPUL2 (UniProt Q1KMD3),-0.023,0.039,0.166,0.065,-0.06,0.259 (active),0.125,-0.017,0.007,0.006,-0.012,0.156,-0.015,0.083,-0.026,0.105,0.005,-0.018,0.035,-0.02
HAUS4 (UniProt Q9H6D7),0.466,-0.194,0.035,0.044,0.195,0.019,0.337,0.044,0.194,-0.03,–,0.245,0.05,0.126,-0.103,0.024,0.323,-0.038,-0.162,-0.086
HAX1 (UniProt O00165),-0.067,-0.106,-0.015,0.015,-0.14,-0.008,0.082,0.051,0.045,-0.013,-0.056,0.017,0.004,0.04,-0.007,-0.311,-0.014,-0.015,-0.145,-0.041
FIBP (UniProt O43427),-0.074,-0.05,-0.01,0.07,0.002,-0.046,0.395 (active),-0.085,0.039,0.004,0.083,-0.051,-0.047,0.03,0.016,0.042,-0.084,0.008,0.185,–
HEATR3 (UniProt Q7Z4Q2),-0.045,-0.167,-0.128,0.109,-0.054,-0.048,0.081,-0.006,-0.028,-0.006,0.027,0.007,-0.004,–,0.099,-0.083,0.046,0.004,-0.134,0.072
GSK3B isoform 2 (UniProt P49841),0.012,0.2,0.052,-0.007,0.001,-0.015,0.059,-0.019,-0.003,0.03,0.133,-0.034,0.013,-0.121,–,0.056,0.022,-0.013,0.014,-0.041
GNAI3 (UniProt P08754),0.063,-0.011,-0.02,0.046,0.093,-0.041,-0.009,0.025,-0.004,-0.003,-0.041,-0.002,-0.081,-0.004,-0.124,0.066,-0.013,0.009,0.059,0.118
FBL (UniProt P22087),0.11,-0.016,0.262,-0.022,-0.012,0.375,0.511,0.002,0.096,0.023,-0.154,0.664,0.034,0.441,0.006,0.077,-0.069,0.11,-0.093,0.059
GTPBP6 (UniProt O43824),0.049,-0.011,0.015,-0.03,-0.149,-0.013,0.053,0.007,-0.086,0.057,-0.105,0.049,0.061,0.018,-0.217,–,0,–,-0.012,-0.146
FASTKD1 (UniProt Q53R41),-0.118,-0.046,-0.12,0.037,0.037,-0.22,-0.093,0.112,0.026,-0.02,-0.037,-0.011,-0.192,-0.028,–,–,–,–,0.127,0.473
GTF2H3 (UniProt Q13889),-0.099,-0.079,-0.071,0.124,0.008,0.009,0.09,-0.001,-0.073,0.043,-0.031,0.062,-0.04,-0.077,-0.155,0.016,0.041,0.056,-0.089,0
GLIPR2 (UniProt Q9H4G4),0.002,-0.027,0.054,-0.002,0.036,0.047,0.015,0.035,-0.062,-0.013,0,-0.147,0.024,0.096,-0.031,-0.239,-0.036,0.103,-0.011,–
HOMER1 (UniProt Q86YM7),0.032,0.045,-0.047,-0.084,0.021,0.015,0.021,0.007,0.04,-0.047,0.168,0.051,0.043,0.011,-0.083,-0.023,-0.042,0.073,-0.001,0.086
HEATR5B (UniProt Q9P2D3),0.043,0.008,-0.023,0.016,0.022,-0.099,0.028,0.015,0.041,-0.006,-0.006,-0.005,-0.071,0,0.006,0.039,0.033,0.018,-0.065,-0.045
HNRNPC isoform 2 (UniProt P07910),-0.067,-0.035,0.04,0.219,0.033,0.054,0.392,0.115,0.148,0.071,0.009,0.39,-0.024,0.796,-0.052,-0.041,-0.065,-0.026,0.065,0.002
